Test results taken from PubChem BioAssay (NCI).
Values joined by “and” are separate entries in the source; they are usually repeats but may differ in a detail not shown here. Identical values can stand only once. Compounds without any hit were thinned out: in the full panel of roughly 83,000, 20% have a hit.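 Results are percent growth after 48 hours of single-concentration exposure. 100 means growth as in untreated cells, lower positive values show inhibition; negative values down to -100 show cell death.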 A number with no mark means an inactive call. Active and inactive are the calls of the source. The calls were made as follows: active = growth percent below 10; inactive = the rest.

Columns and labels:
Assay in all cases: NCI-60 one-dose screen, 48 h (100 = growth as untreated, 0 = no growth, -100 = all killed)
Details in all cases: 10 µM unless noted
T-47D breast = test system: T-47D breast
BT-549 breast = test system: BT-549 breast
MDA-MB-435 melanoma = test system: MDA-MB-435 melanoma
SW-620 colon = test system: SW-620 colon
MCF7 breast = test system: MCF7 breast
HCT-116 colon = test system: HCT-116 colon
HCC-2998 colon = test system: HCC-2998 colon
KM12 colon = test system: KM12 colon

| Structure (SMILES) | growth (T-47D breast) | growth (BT-549 breast) | growth (MDA-MB-435 melanoma) | growth (SW-620 colon) | growth (MCF7 breast) | growth (HCT-116 colon) | growth (HCC-2998 colon) | growth (KM12 colon) |
| --- | --- | --- | --- | --- | --- | --- | --- | --- |
| O=C(Nc1ccccc1)OCC(CN1CCCCC1)OC(=O)Nc1ccccc1 (stereo not given) | 71.5% and 97% | 69.7% and 102% | 90.3% and 97.4% | 104% and 96.9% | 72.9% and 96% | 69.1% and 93.6% | 94% and 98.4% | 93% and 101% |
| O=C(O)/C=C/C=C/c1ccccc1 | 100% and 105% | 103% and 107% | 105% and 111% | 104% and 103% | 92.9% and 94.4% | 101% and 96% | 104% | 105% and 103% |
| CC(NC(=O)CCl)c1ccccc1 (stereo not given) | 103% | 95.3% | 99.7% | 96.4% | 94% | 97.6% | 106% | 105% |
| Cc1ccc(N)cc1S(=O)(=O)O | 103% and 117% | 97.9% | 115% and 109% | 104% and 105% | 105% and 98.8% | 103% | 109% and 108% | 98.7% and 104% |
| CC1(C)OC(=O)C(=Cc2ccc(C#N)cc2)C(=O)O1 | 86.4% and 102% | 109% and 103% | 108% and 105% | 100% and 104% | 104% and 95.6% | 96.5% and 108% | 112% and 105% | 105% and 115% |
| COC1C(OC(N)=O)C(O)C(Oc2ccc3c(O)c(NC(=O)c4ccc(O)c(CC=C(C)C)c4)c(=O)oc3c2C)OC1(C)C (stereo not given) | 106% and 94.8% | 112% and 97.8% | 98.6% and 98.8% | 104% and 92.7% | 96.8% and 93.4% | 96.8% and 101% | 107% and 96.6% | 110% and 101% |
| C=CCN1C(=O)c2ccccc2C1=O | 118% | 96.8% | 106% | 98.5% | 98.6% | 99.2% | 104% | 110% |
| CCOC(=O)c1csc(N)n1 | 104% and 98.5% | 102% and 105% | 99% and 102% | 104% and 103% | 91.8% and 90.8% | 107% and 99.4% | 115% and 101% | 110% and 108% |
| CC(=O)Oc1ccc(C(c2ccc(OC(C)=O)cc2)c2ccccn2)cc1 | -15.1% (active) and -18.5% (active) | -16.4% (active) | 110% and 103% | 104% and 83.9% | 20.6% and 34.8% | 88.6% and 96% | 70.5% | 80% and 85% |
| CCC(C)(O)CCC(C)(O)CC (stereo not given) | 96% | 107% | 111% | 112% | 92.4% | 101% | 87.7% | 103% |
| O=c1[nH]c(=O)c2[nH]c(=O)[nH]c2[nH]1 | 103% | 90.8% | 100% | 94.3% | 92.1% |  | 107% | 104% |
| CCOCCC(=O)O | 94.1% | 107% | 108% | 101% | 104% |  | 123% | 117% |
| CC1CCC(=O)N1c1ccc(N)cc1 (stereo not given) | 81.9% | 99.9% | 109% | 114% | 97.6% |  | 98.8% |  |
